In the library only some 0.98% were active in any assay of this set; here they are far more common.
cardiac RTF act: increases calcium sensitivity of human cardiac regulated thin filaments; IANBD-labeled TnC RTF fluorescence at EC20 calcium; 0% EC20 calcium, 100% full calcium; actives 0.24% (n = 340,000); P19429+P45379; activation, % at 7.2 µM; AID 493008;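 active means activation above the mean over all tested compounds plus 3 SD, cut at about 30% in these data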;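 further: rise in fluorescence read as greater calcium sensitivity of cardiac thin filaments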
Keap1 Nrf2 FP: inhibitors of human Keap1-Nrf2 protein-protein interaction; AID 504523; inhibition, % at 9.4 µM; Keap1 Kelch-Nrf2 peptide fluorescence polarization, 1536-well; actives 0.15% (n = 340,000); in the data active means inhibition above about 12%;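 further: human Keap1 Kelch domain with fluorescein labeled Nrf2 9mer peptide probe; higher means more block of Keap1 binding to Nrf2 peptide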
Target sequence (Q14145 whole entry, looked up, the tested form may be a part): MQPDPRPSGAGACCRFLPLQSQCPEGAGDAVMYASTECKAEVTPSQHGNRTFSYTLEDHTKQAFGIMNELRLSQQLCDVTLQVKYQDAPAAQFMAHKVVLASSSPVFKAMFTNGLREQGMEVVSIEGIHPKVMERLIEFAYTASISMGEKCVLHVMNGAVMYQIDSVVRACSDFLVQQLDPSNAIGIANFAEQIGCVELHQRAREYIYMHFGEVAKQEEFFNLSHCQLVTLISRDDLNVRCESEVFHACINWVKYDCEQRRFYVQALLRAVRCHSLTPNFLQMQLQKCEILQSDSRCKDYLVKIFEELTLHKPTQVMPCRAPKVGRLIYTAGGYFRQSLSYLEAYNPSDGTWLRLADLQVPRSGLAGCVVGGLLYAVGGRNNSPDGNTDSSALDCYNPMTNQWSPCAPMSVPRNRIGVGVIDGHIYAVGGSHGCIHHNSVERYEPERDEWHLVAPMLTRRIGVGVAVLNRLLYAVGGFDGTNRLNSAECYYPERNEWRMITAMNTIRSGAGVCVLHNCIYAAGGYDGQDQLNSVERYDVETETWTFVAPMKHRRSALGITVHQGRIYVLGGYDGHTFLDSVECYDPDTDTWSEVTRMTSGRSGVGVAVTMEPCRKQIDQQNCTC
C-LANA FP: blocks KSHV LANA C-terminal domain binding to DNA. MBP-C-LANA/FAM-LBS DNA binding, fluorescence polarization. inhibition, % at 9 µM. actives 0.078% (n = 340,000). AID 504423;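 active means highest replicate inhibition at or above 60% at 9 µM, even if other replicates fall short; inactive means all replicates below 60% inhibition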
LANA-H2A inh: blocks KSHV LANA binding to histone H2A/H2B; inhibition, % (test concentration not listed); actives 0.6% (n = 320,000); cell-free LANA-H2A/H2B peptide, fluorescence polarization; in the data active means inhibition mostly above about 10%, no sharp cut-off; inactive means mostly below about 6.7%
RTF Ca sens inh: cardiac RTF calcium desensitization; P19429+P45379; IANBD-labeled cardiac RTF, Ca2+ fluorescence; actives 0.12% (n = 340,000); AID 493244; inhibition, % at 7.15 µM;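 active means inhibition above the mean inhibition of all tested compounds plus 3 SD, cut at about 17% in these data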;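 further: assay run at fixed EC70 calcium of 1.6 mM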
Keap1 Kelch bind: binders of human Keap1 Kelch domain; shares compounds with Keap1 Nrf2 FP; Keap1 Kelch thermal shift, delta Tm; active compounds read high; max delta Tm, degrees C; actives 8% (n = 400); AID 651823; in the data active means max delta Tm above about 0.48 degrees C
Sypro dye melt: counter-screen for Keap1 thermal shift hits: dye-only artifacts | Sypro Orange dye-only thermal melt, no protein, delta Tm; top dose 26 µM | 140 tested, under 10 active | delta Tm, degrees C (no concentration beside the values) | shares compounds with Keap1 Nrf2 FP;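 active means at highest dose tested, delta Tm positive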
Large screens that a line does not name were inactive (follow-up assays come after a bar, where shown).

O=C(Nn1cnnc1)c1ccc(Cl)c(Cl)c1	Keap1 Nrf2 FP 22 | Keap1 Kelch bind inactive
C=CCn1c(O)c(CN2CCOCC2)c(C)c(C#N)c1=O	Keap1 Nrf2 FP 14 | Keap1 Kelch bind inactive
COc1ccc(NC(=O)CSc2nc3sc(C)cc3c(=O)n2C)cc1	none
Cc1cscc1NC(=O)/C=C/C(=O)O	Keap1 Nrf2 FP 33 (no result: cardiac RTF act, RTF Ca sens inh) | Keap1 Kelch bind inactive
Cc1cccc(N2CCN(S(=O)(=O)c3c(C)nc4scc(C)n4c3=O)CC2)c1C	none
COc1ccc(C(=O)c2ccsc2N)cc1	cardiac RTF act 65, Keap1 Nrf2 FP 14 | Keap1 Kelch bind inactive
C=CCOC(=O)C1=C[C@H](c2csc3ccccc23)C[C@H](OCc2ccc(CO)cc2)O1	Keap1 Nrf2 FP 17 | Keap1 Kelch bind inactive | Sypro dye melt inactive
CCCN1C=CC(=C/C=C(\C#N)C(=O)OCC)C=C1	none (no result: cardiac RTF act, Keap1 Nrf2 FP, C-LANA FP, RTF Ca sens inh)
O=C(O)c1ccccc1C1=Nc2ccc(O)cc2Oc2cc(O)ccc21	cardiac RTF act 117, Keap1 Nrf2 FP 70, C-LANA FP 111, LANA-H2A inh 17 | Keap1 Kelch bind inactive | Sypro dye melt inactive
Cc1ccc(C)c(C(=O)CSc2nc(N)cc(=O)[nH]2)c1	none
Cc1oc2c(cc(NS(=O)(=O)c3ccc(C(C)C)cc3)c3ccccc32)c1C(=O)O	Keap1 Nrf2 FP 20, LANA-H2A inh 26 | Keap1 Kelch bind 0.52
COCCCNc1nc(N)c([N+](=O)[O-])c(Nc2cc(OC)ccc2OC)n1	Keap1 Nrf2 FP 38 (no result: cardiac RTF act, RTF Ca sens inh) | Keap1 Kelch bind inactive
CC1/C(=N/O)C(CN(C)C)C2CC1C2(C)C (configuration not stated)	none
CCCCN1C(=O)/C(=C2/Sc3ccccc3N2C)S/C1=N\c1ncn[nH]1	Keap1 Nrf2 FP 41 | Keap1 Kelch bind inactive | Sypro dye melt inactive
Cc1ccc(/C=C2/SC(=O)NC2=S)o1	Keap1 Nrf2 FP 25 (no result: LANA-H2A inh) | Keap1 Kelch bind 0.73
CCOC(=O)N1CCN(Cc2ccccc2Cl)CC1	Keap1 Nrf2 FP 15 | Keap1 Kelch bind inactive
c1ccc2c(c1)CCCN2Cc1nnnn1CC1CCCO1 (configuration not stated)	cardiac RTF act 37, Keap1 Nrf2 FP 20 | Keap1 Kelch bind inactive
Oc1cc(NCCN2CCOCC2)cc2cccnc12	Keap1 Nrf2 FP 18 | Keap1 Kelch bind inactive
OC(CCN1CCC2(CC1)OCCO2)C(F)(F)F (configuration not stated)	Keap1 Nrf2 FP 19 (no result: LANA-H2A inh) | Keap1 Kelch bind inactive
C=CCN1C=C/C(=C\C=C(C#N)C#N)c2ccccc21	none
Cc1ccc(CCN2CC(C(=O)NC3CCCC3)CC2=O)cc1 (configuration not stated)	none
CCOC(=O)c1ccc(NC(=S)N2CCN(C(=O)C3CCCO3)CC2)cc1 (configuration not stated)	none
Cc1nc(CCNC(=O)C2CCC(=O)N(Cc3cccc(F)c3)C2)sc1C (configuration not stated)	none
CCN(CC(=O)Nc1ccccc1C(F)(F)F)C(=O)CCc1ccccc1	none
CCCc1nc2oc3cc(OC)ccc3c(=O)c2c(=O)n1Cc1ccco1	Keap1 Nrf2 FP 14 | Keap1 Kelch bind inactive
O=C1N=C(N2CCOCC2)S/C1=C/c1ccc(-c2ccccc2Cl)o1	none
CN(CC(=O)Nc1cc(C(F)(F)F)ccc1-n1cncn1)Cc1ccccc1N1CCOCC1	Keap1 Nrf2 FP 41 (no result: LANA-H2A inh) | Keap1 Kelch bind inactive | Sypro dye melt inactive
C=CCC[C@@H](Cc1ccc(F)cc1)C(=O)OCCNC(=O)[C@@H](CC=C)CC(=O)N[C@H](CO)Cc1ccccc1	none
Cc1cc(C)c2nc3sc(C(=O)N4CCOCC4)c(N)c3cc2c1	Keap1 Nrf2 FP 14 | Keap1 Kelch bind inactive
CCc1cc(C(=O)c2ccc(OC)cc2)c(N)s1	Keap1 Nrf2 FP 26 (no result: cardiac RTF act, RTF Ca sens inh) | Keap1 Kelch bind inactive
C#CCOCCOCCOCCNc1nc(N2CCN(C(=O)[C@H](CC(N)=O)n3cc([C@@H](N)CC(N)=O)nn3)CC2)nc(N2CCN(C(=O)[C@H](CC(N)=O)n3cc([C@@H](N)CC(N)=O)nn3)CC2)n1	none
O=C1C=C(c2ccc3ncccc3c2)C[C@@H](c2ccc3c(c2)OCO3)C1	none
COc1ccc(Nc2nc3ccccc3nc2-n2nc(C)cc2C)cc1	Keap1 Nrf2 FP 43 | Keap1 Kelch bind inactive
CCC(C(=O)NC1C(=O)N2C(C(=O)O)=C(CSc3nnc(C)s3)CSC12)c1ccccc1 (configuration not stated)	Keap1 Nrf2 FP 30 (no result: LANA-H2A inh) | Keap1 Kelch bind inactive | Sypro dye melt inactive
Cc1ccc(S(=O)(=O)N2CCOCC2)cc1C(=O)Nc1ccc2c(c1)OCCO2	none
Nc1nc(SCC(=O)Nc2cc(C(F)(F)F)ccc2N2CCOCC2)n[nH]1	Keap1 Nrf2 FP 14 | Keap1 Kelch bind inactive | Sypro dye melt inactive
COCCCNC(=O)c1ccc2c3c(onc13)-c1ccccc1C2=O	Keap1 Nrf2 FP 79 | Keap1 Kelch bind inactive
CCOC(=O)c1c(NC(=O)CN2CCN(S(=O)(=O)c3cc(Cl)ccc3Cl)CC2)sc(C(=O)N(C)C)c1C	Keap1 Nrf2 FP 27 (no result: LANA-H2A inh) | Keap1 Kelch bind inactive
Cc1nc2ccccc2n2c(O)c(CC(=O)O)cc12	cardiac RTF act 125, Keap1 Nrf2 FP 22, LANA-H2A inh 27 | Keap1 Kelch bind 0.46
O=C(CNS(=O)(=O)c1ccc(Br)cc1)NCc1ccncc1	none
O=C1CSC(c2cccc(F)c2)N1c1c(F)cccc1F (configuration not stated)	none
CC(Sc1nc2ccccc2s1)C(=O)Nc1nnc(C(C)C)s1 (configuration not stated)	Keap1 Nrf2 FP 71, C-LANA FP 81 | Keap1 Kelch bind inactive
COCCn1c(Cc2ccccc2)nnc1SCC(=O)N1CCOCC1	none
Cc1cc(C)c(C)c(S(=O)(=O)Nc2cccc(S(=O)(=O)Nc3ccccc3C(=O)O)c2)c1C	Keap1 Nrf2 FP 14 | Keap1 Kelch bind 0.58
Cc1ccccc1N1C(=O)c2cccc3c(N(C)CCO)ccc(c23)C1=O	cardiac RTF act 179, Keap1 Nrf2 FP 14 | Keap1 Kelch bind inactive
CCC(CNc1cc(OC)cc2cccnc12)NC1CCCCC1 (configuration not stated)	Keap1 Nrf2 FP 17 | Keap1 Kelch bind inactive | Sypro dye melt inactive
COc1ccc2nc3ccccc3[n+]([O-])c2c1	Keap1 Nrf2 FP 39 (no result: LANA-H2A inh) | Keap1 Kelch bind inactive
Cc1cccc(NC(=O)Cn2c(=O)n(CCC(=O)NC3CCCC3)c(=O)c3ccccc32)c1	none
COc1ccc(NC(=S)N(CCCN2CCCC2)Cc2cccn2Cc2ccc(Cl)cc2)cc1Cl	none
CCOc1ccc(NC(=O)Cc2ccc(S(=O)(=O)N3CCCCC3)cc2)cc1OCC	none
Cc1cccc(C(C(=O)NC2CCCCC2)N(C(=O)c2csnn2)C2CC2)c1 (configuration not stated)	none
O=C/C=C/c1c(-c2ccccc2)cc2oc3ccccc3cc1-2	none
CCOC(=O)c1c(NC(=O)COC(=O)c2ccc(Cl)nc2)sc(C(=O)N(C)C)c1C	none
COc1cc2c3nnc(-c4ccc(F)cc4)c-3cn(Cc3ccc(C)cc3)c2cc1OC	cardiac RTF act 41, Keap1 Nrf2 FP 13 | Keap1 Kelch bind inactive

Compound activity from PubChem.
